In PubChem BioAssay AID1458 (National Center for Advancing Translational Sciences (NCATS), 2008):
In all, about 210,000 compounds went through this assay and about 5,900 (2.8%) were called active. Another 5% or so got no clear call; they are omitted. The sample as a whole holds a higher share of actives than the screen did. Unmarked numbers belong to inactive results. Calls come from the whole dose curve; as a rule, active = well fitted activation curve with a large enough effect; inconclusive = small, poorly fitted or top-dose-only effect; inactive = no such curve, though single readings can be large or run the other way.

experiment: qHTS Assay for Enhancers of SMN2 Splice Variant Expression; conditions: HEK293 SMN2-luciferase splicing reporter, luminescence, 30-36 h; series mostly up to 46.1 µM; activity change, positive = activation: at the top concentration; note: nearly all actives have a fitted effect of over 55% in size; for activity change, positive = activation: % of control where 0% means no effect
In short: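 qHTS luciferase splicing reporter: luminescence rises when SMN2 exon 7 is included in transfected HEK293 cells. Compound exposure lasted 30-36 h at 37C, with 4.5 mM final sodium butyrate as control, followed by a ONE-Glo read.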
Potency is the fitted concentration of half-maximal effect.

SMILES	activity change, positive = activation	Potency
CC(C)CC(=O)NC(=S)NCc1ccccc1	12.2%	
Cc1ccc(-c2ccc(CCC(=O)O)n2-c2ccc(C(N)=O)cc2)cc1	1.29%	
CC(C)CC(NS(=O)(=O)c1ccc2c(c1)oc(=O)n2C)C(=O)NCc1ccccc1Cl (configuration not stated)	4.01%	
COc1ccc(C2=Nc3cc(C)ccc3OC2)cc1		2.82 µM (active)
COc1ccc(CCNC(=O)c2cn(C)c3ccc(S(=O)(=O)N(C)C4CCCCC4)cc3c2=O)cc1OC	3.49%	
CCOC(=O)C(Cc1ccccc1)NC(=O)CCc1c(C)nc2c(c(C)nn2-c2ccc(C)c(C)c2)c1C (configuration not stated)	1.02%	
COC(=O)c1ccc(NC(=O)c2cccc3c2C(=O)N(C2CCCCC2)C3)cc1	-3.88%	
Cc1ccsc1CN(C(=O)c1oc2ccc(Br)cc2c1C)C1CCS(=O)(=O)C1 (configuration not stated)	-38.8%	
CCn1cc(C(=O)NCc2ccccc2)c(=O)c2cc(S(=O)(=O)N3CCCCC3)ccc21	0.829%	
O=C1OC(C(=O)Nc2cccc(Br)c2)Cc2ccccc21 (configuration not stated)	0.983%	
COc1ccc(CC(N)C(=O)NC2C(O)[C@H](n3cnc4c(N(C)C)ncnc43)O[C@@H]2CO)cc1 (some centres not stated)	-70.3%	
CCOC(=O)c1sc2nc(SC)nc(-c3ccccc3)c2c1N	-19.5%	
CCOc1ccc(Nc2oc(/C=C/c3ccc(F)cc3)nc2C#N)cc1	-3.75%	
COc1ccc2nc(Nc3nc(-c4cc5ccccc5oc4=O)cs3)sc2c1	4.66%	
O=S(=O)(c1ccc(C2CCCCC2)cc1)N1CCN(c2ccc(Cl)c(Cl)c2)CC1	-6.14%	
CCCC12CN3CC(C)(CN(C1)C3c1ccccc1Cl)C2=O (configuration not stated)	3.3%	
CCS(=O)(=O)N1Cc2ccccc2CC1C(=O)Nc1nc2ccc(F)cc2s1 (configuration not stated)		14.1 µM (active)
COc1ccccc1CNC(=O)c1cc(=O)c2ccccc2o1	-23.9%	
CN(Cc1ccccc1)C(=O)c1cn(C)c2ccc(S(=O)(=O)N(C)C3CCCCC3)cc2c1=O	-3.3%	
CC(C)CNC(=S)Nc1ccc(F)cc1	26.9%	
CCCNC(=O)C(CC)n1nc(CC)n2c(cc3oc(C)cc32)c1=O (configuration not stated)	-16.5%	
Cc1cc(C)c(C#N)c(SCC(=O)Nc2ccccc2)n1		12.6 µM (active)
CCOC(=O)c1c(N)nn(C(=O)c2ccccc2)c1-c1ccccc1	-1.78%	
COc1ccc(C/C(C)=N/NC(=O)c2cc(C)oc2C)cc1	-0.732%	
O=C(NC(=O)N1CCOCC1)c1ccccc1	-3.17%	
CCCN1CCN(CCCNC(=O)CN2C(=O)COc3ccccc32)CC1	1.45%	

SMILES	activity change, positive = activation	Potency
Cc1cccc(OCC(O)Cn2c(=N)n(CCN3CCOCC3)c3ccccc32)c1 (configuration not stated)	-2.16%	
NS(=O)(=O)c1ccc(Nc2nc(-c3ccccc3)cs2)cc1	-10.2%	
O=C(CNC(=O)C(c1ccccc1)c1ccccc1)N/N=C\c1ccc2c(c1)OCO2	6.3%	
COC(=O)c1ccccc1NC(=O)c1ccc(COc2ccccc2Cl)o1	-4.75%	
Cc1ccccc1CSCC(=O)NC(=O)NC(C)(C)C	10.4%	
COc1cccc(/C=C/C(=O)Nc2ccc3c(c2)OCCO3)c1		11.2 µM (active)
Cc1cc(-c2ccccc2)n2nc(C)c(-c3ccccc3)c2n1	-18.7%	
COc1ccc(Nc2ncc(F)c(N3CCOCC3)n2)cc1		10 µM (active)
Cc1ccc(NC(=O)CN2C(=O)C(c3ccc(F)cc3)=NC23CCCCCC3)c(C)c1	22.3%	
CCCOc1ccccc1C(=O)NCCCC(=O)O	-16.9%	
Cc1ccsc1C(=O)N/N=C/c1ccc([N+](=O)[O-])cc1		12.6 µM (active)
C[N+](C)(C)CCNC(=O)c1c(O)c2c([nH]c1=O)CCCC2	1.37%	
Cc1ccc(CNC(=O)C2CCN(S(=O)(=O)c3ccc4nc5c(c(C(=O)O)c4c3)CC(C)CC5)CC2)cc1 (configuration not stated)	4.28%	
O=C(Cn1nc(C(F)(F)F)c2c1CCC2)NCc1ccc(F)cc1	-17.5%	
COC(=O)CSc1nc(C)c2ccc(OC)cc2n1	-3.05%	
COc1ccc(-c2csc(NC(=O)COC(=O)c3ccc(Br)o3)n2)cc1		0.794 µM (active)
COc1ccccc1-c1nc(SC)n[nH]1	12.2%	
O=C(NCCc1ccccc1)c1ccc(OCCOc2ccccc2)cc1	-1.13%	
S=C(Nc1cccc(Cl)c1)Nc1ccc2cn[nH]c2c1	27.5%	
CC(=O)c1cccc(NC(=O)N2CCCC2C(=O)NCCc2ccccc2)c1 (configuration not stated)	12.8%	
COc1ccccc1C(=O)NCCn1cc(SCc2ccccc2Cl)c2ccccc21	-39.6%	
O=c1oc2ccccc2cc1-c1cn(-c2ccccc2)c(=S)[nH]1	-69.9%	
C/C(=N\NC(=O)OC(C)(C)C)c1ccc[nH]1		12.6 µM (active)
S=c1[nH]nc(-c2cccnc2)n1/N=C/C(Cl)=C\c1ccccc1		12.6 µM (active)
CS(=O)(=O)c1ccc2nc(NC(=O)C3CCCCC3)sc2c1	-13%	
OC(COc1ccc2ccccc2c1)Cn1cncn1 (configuration not stated)	10.2%	

SMILES	activity change, positive = activation	Potency
COc1ccc(Cc2nc(-c3ccccn3)no2)cc1OC	21.9%	
CS(=O)(=O)NCc1ccc(C(=O)NCc2ccccc2)cc1	-3.72%	
CN(C)CCN=c1cc(-c2ccccc2)oc2ccc(Cl)cc12		15.8 µM (active)
Cc1cccc(N2CCN(C3=C(c4ccccc4)C(=O)c4ccccc43)CC2)c1C	1.91%	
COc1ccc(C(=O)Nc2nncs2)c(OC)c1		11.2 µM (active)
O=C(NCC12CC3CC(CC(C3)C1)C2)c1cc2nc(-c3ccccc3)cc(C(F)(F)F)n2n1	1.79%	
CC(C)c1ccc2oc(-c3cc(NC(=O)c4cccs4)ccc3Cl)nc2c1	-26.1%	
Cc1cc(NC(=O)Nc2ccccc2[N+](=O)[O-])no1	17.6%	
O=C(CCOc1ccccc1)NCc1ccccc1	-5.69%	
CCC(=O)N1CCc2cc(S(=O)(=O)NC(CC(C)C)C(=O)NCCc3cccc(C)c3)ccc21 (configuration not stated)	-12.6%	
CC(C)CNC(=O)C(=O)Nc1ccc(N(C)C)cc1		11.2 µM (active)
CCOc1ccc(S(=O)(=O)Nc2nc3cc(OC)ccc3s2)cc1	8.16%	
CCOC(=O)/C(C#N)=C/c1ccc(OCC(=O)Nc2ccccc2)c(OC)c1	22%	
COC(=O)c1ccc(OC)c(Cn2c(=O)n(Cc3ccccc3)c(=O)c3c2c2cc(OC)ccc2n3C)c1	-3.23%	
COc1cccc(C(=O)N(Cc2cccc(Cl)c2)Cc2ccco2)c1	-32%	
Cc1cc(NC(=O)c2cnn3cccnc23)n(-c2ccccc2)n1	-9.99%	
COc1ccc(C(=O)Nc2cccnc2)cc1C(=O)Nc1cccnc1	-8.52%	
FC(F)(F)c1cc(Nc2nc3ccccc3c3nncn23)ccc1Cl	-29.6%	
Cc1ccc(NC(=O)CN2CCC(C(N)=O)CC2)cc1[N+](=O)[O-]	8.3%	
Cc1ccc(NC(=S)NC(=O)c2ccc(-c3ccccc3)cc2)c(C)c1	-42.6%	
COC(=O)CSc1nccc(-c2cccs2)n1	-2.36%	
Cc1cccc(NC(=O)C2CCCN2S(=O)(=O)c2cccc3nsnc23)c1C (configuration not stated)	-4.32%	
Cc1cc2nc(SCCN3CCOCC3)[nH]c2cc1C		14.1 µM (active)
S=C(Nc1ccc(Br)cc1Cl)NC1CCN(Cc2ccccc2)CC1	-68.5%	
O=C(C(=O)N1CCc2ccccc2C1)N1CCc2ccccc2C1	10.9%	
